# Shown is part of a subset that was picked to be rich in hits.
# RECQ1 inh – inhibitors of human RECQ1 DNA helicase; RECQ1 DNA unwinding, red fluorescence kinetic read; AID 2549; P46063; 0.54% of 240,000 active; Potency, µM (titrated, usually from 57.3 µM), most hits filed as inhibitors; note: nearly all actives have a fitted effect of over 30% in size
#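 50 nM RECQ1T1 preincubated 15 min with compound in Tris pH 8.0 buffer with MgCl2, DTT, Tween-20 and 2.5 ug/ml poly(dI-dC); started with 200 nM TAMRA/BHQ-2 forked duplex and 2 mM ATP. Unwinding read as fluorescence (525/598 nm), two reads 2 h apart.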
# APEX1 inh – inhibitors of human APE1 endonuclease. AID 2517. Potency, µM (top dose mostly 65.8 µM), most hits filed as inhibitors. 0.35% of 350,000 active. recombinant APE1, TAMRA/BHQ-2 abasic DNA cleavage fluorescence; note: nearly all actives have a fitted effect of over 55% in size
#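 Kinetic fluorescence read (525 ex/598 em nm, three reads 60 s apart) of AP-site incision; signal = third minus first read. Enzyme 0.75 nM, dual-labelled THF duplex 50 nM, compound preincubation 15 min RT.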
# L3MBTL1 block – inhibitors of human L3MBTL1. Potency, µM (doses to about 57.1 µM), hits mostly inhibitors. Q9Y468. 0.66% of 230,000 active. AlphaScreen L3MBTL1–H3K9me1 peptide binding; note: nearly all actives have a fitted effect of over 60% in size
# Target sequence (Q9Y468 whole entry, looked up): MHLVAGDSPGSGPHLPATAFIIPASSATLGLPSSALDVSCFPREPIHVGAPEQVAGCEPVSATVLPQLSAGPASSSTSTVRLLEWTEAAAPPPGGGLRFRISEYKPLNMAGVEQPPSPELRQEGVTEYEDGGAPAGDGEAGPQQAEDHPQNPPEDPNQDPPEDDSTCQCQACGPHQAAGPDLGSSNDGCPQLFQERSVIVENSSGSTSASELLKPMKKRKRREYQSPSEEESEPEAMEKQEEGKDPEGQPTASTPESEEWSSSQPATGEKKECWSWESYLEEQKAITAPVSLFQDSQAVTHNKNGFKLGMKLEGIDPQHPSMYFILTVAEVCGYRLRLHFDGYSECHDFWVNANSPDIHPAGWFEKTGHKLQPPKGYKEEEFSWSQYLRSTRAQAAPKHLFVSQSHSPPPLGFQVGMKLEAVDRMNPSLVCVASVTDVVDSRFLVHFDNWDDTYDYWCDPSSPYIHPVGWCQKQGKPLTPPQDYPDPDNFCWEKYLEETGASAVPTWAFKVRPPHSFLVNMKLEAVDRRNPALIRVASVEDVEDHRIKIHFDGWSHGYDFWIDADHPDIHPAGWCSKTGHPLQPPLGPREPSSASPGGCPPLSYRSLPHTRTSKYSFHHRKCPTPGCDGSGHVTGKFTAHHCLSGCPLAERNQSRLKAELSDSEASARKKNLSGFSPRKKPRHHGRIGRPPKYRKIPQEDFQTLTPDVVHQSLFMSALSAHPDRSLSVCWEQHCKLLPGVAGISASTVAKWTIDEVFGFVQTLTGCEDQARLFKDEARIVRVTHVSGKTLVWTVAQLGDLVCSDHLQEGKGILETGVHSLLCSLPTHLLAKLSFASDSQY
#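 First, the protein-peptide complex forms for 30 min at room temperature (L3MBTL1 50 nM, biotinylated H3K9me1 peptide 75 nM). Next, compounds are pin-transferred and incubated 30 min. Finally, AlphaScreen beads are added and read after 30 min.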
# BLM helicase inh – inhibitors of human Bloom syndrome helicase BLM. recombinant BLM DNA unwinding, fluorescence dequenching. Potency, µM (top dose mostly 56.1 µM), usual class: inhibitors. 0.2% of 350,000 active. AID 2528; note: nearly all actives have a fitted effect of over 35% in size
# KDM4E inh – inhibitors of human JMJD2E histone demethylase; Potency, µM (series often up to 57.1 µM), hits mostly inhibitors; 1.6% of 230,000 active; JMJD2E catalytic domain, FDH-coupled NADH fluorescence (FDH is formaldehyde dehydrogenase); B2RXH2; AID 2147; active = well fitted inhibition curve with a large enough effect, not every such curve was filed as active; inconclusive = small, poorly fitted or top-dose-only effect, or another doubt; inactive = no such curve, though single readings can be large or run the other way; note: nearly all actives have a fitted effect of over 50% in size
# A number is an active result; 0 = inactive; ? = inconclusive; - = no result given; ! = not active in a repeat; [ ] = remark or other dose. Unless noted, calls come from the whole dose curve; as a rule, active = well fitted curve in the direction sought with a large enough effect; inconclusive = small, poorly fitted or top-dose-only effect, or another doubt; inactive = no such curve, though single readings can be large; an effect the other way counts as inactive or inconclusive.
SMILES,RECQ1 inh,APEX1 inh,L3MBTL1 block,BLM helicase inh,KDM4E inh
COc1ccccc1-c1cc(-c2ccc(O)cc2)nc(N)c1C#N,-,27µM,-,32µM,-
COC(=O)C1(C(O)C(=O)c2ccc(C)cc2C)CCCCC1 (centres undefined),0,0,0,0,0
CCOC(=O)c1cc(-c2ccc(/C=C3/C(=O)NC(=O)C(C#N)=C3C)o2)ccc1Cl,?,?,?,0,?
C=CCNC(=O)c1ccc([N+](=O)[O-])c(Cl)c1,0,0,0,0,0
O=c1c(-c2ccccc2)nc2cnc(N3CCNCC3)nc2n1Cc1ccc(F)cc1,0,0,-,0,-
O=C(COC(=O)C1CC(=O)N(Cc2ccccc2)C1)c1ccc(Br)cc1 (centres undefined),0,?,0,0,0
COc1ccc(C2CC(c3ccccc3)=NN2c2ccccc2)c(C(=O)O)c1OC (centres undefined),0,0,0,0,?
COc1ccc(/C=N/Nc2cc(C)nc3ccc(OC)cc23)c(OC)c1,-,27µM,0,25µM,-
O=[N+]([O-])c1cc(Br)cc(C=Nc2ccc3c(c2)OCO3)c1O,?,0,0,14µM,?
CCOc1ccc(NC(=O)CN(Cc2ccccc2)S(C)(=O)=O)cc1,0,0,0,0,0
O=S(=O)(c1ccc(Cl)cc1)N1CCN(Cc2ccc(O)c3ncccc23)CC1,0,0,?,0,25µM
COc1ccc(N(CC(=O)NCc2ccco2)S(=O)(=O)c2ccc(C)cc2)cc1OC,-,0,-,0,-
CCC1C/C(=C/c2ccco2)C(=O)/C(=C/c2ccco2)C1 (centres undefined),?,?,32µM,0,0
CC(=O)c1sc2nc(CSc3nnnn3-c3ccccc3)[nH]c(=O)c2c1C,0,0,?,16µM,0
Cc1cccc(C2c3[nH]c4ccccc4c3CCN2C(=O)c2ocnc2C)n1 (centres undefined),0,0,0,0,22µM
Oc1ccc2c(c1)C1CCCC1(N1CCOCC1)O2 (centres undefined),0,?,32µM,0,16µM
CN1C(=O)CC(N2CCC(C(N)=O)CC2)C1=O (centres undefined),0,0,0,0,0
N#CC1=C(N)C2=C(N3CCCCC3)CCCC2C1(C#N)C#N (centres undefined),?,35µM,-,0,?
COC(=O)c1ccc(=O)n(Cc2ccco2)c1,0,0,0[11.4 µM],0,32µM
CC1(C)CC(=O)C2=C(C1)c1c(ccc3ccccc13)NC2c1cc([N+](=O)[O-])cc([N+](=O)[O-])c1O (centres undefined),0,0,0,22µM,0
O=C(CN1C(=O)S/C(=C\c2ccc(-c3cc(C(=O)O)ccc3Cl)o2)C1=O)Nc1ccc2c(c1)OCO2,-,6.7µM,-,10µM,-
CC[n+]1c(C)n(C)c2cc(S(=O)(=O)N(C)C)ccc21,0,0,0,0,10µM
O=C(CSc1ncn[nH]1)CSc1ncn[nH]1,0,0,-,0,3.5µM
Cc1ccccc1NCc1ccc(O)c2ncccc12,0,0,?,0,7.1µM
CC(=O)N1CCN(c2ncnc3sc(-c4ccccc4)cc23)CC1,0,0,-,0,?
SMILES,RECQ1 inh,APEX1 inh,L3MBTL1 block,BLM helicase inh,KDM4E inh
O=c1cc(-c2cc(O)c(O)c(O)c2)oc2cc(O)cc(O)c12,?,?,-,?,10µM
COc1cccc(/C=N/NC(=S)Nc2cccc(C(=O)O)c2)c1O,0,0,-,0,28µM
O=[N+]([O-])c1ccc(N2N=C(c3ccco3)CC2c2ccccc2)cc1 (centres undefined),0,0,0,0,0
O=C(NCCc1cccc(Cl)c1)C1CCC(=O)N(Cc2ccc(Cl)cc2)C1 (centres undefined),-,0,-,0,-
CC(=O)N1c2ccc(S(=O)(=O)N3CCCCCC3)cc2CC1C(=O)NCc1cccc(F)c1 (centres undefined),-,-,-,0,-
O=C(CSc1cccc[n+]1[O-])c1cc2ccccc2o1,0,0,0,0,32µM
COc1ccc(C(=O)c2cc([N+](=O)[O-])ccc2N2CCN(C)CC2)cc1,0,0,0,0,1µM
O=C(NNC(=O)c1cc(O)c(O)c(O)c1)NC1CCCCC1,0,0,0,0,7.1µM
CC(C)c1ccc(/C=C2\C(=O)N(CCN3CCOCC3)C(=S)N2C)cc1,0,0,-,0,0
O=C(Nc1nc2ccccc2s1)NC1CCCCC1,0,0,0,0,0
O=C(O)c1ccc2cccnc2n1,0,0,-,0,22µM
COc1ccc(CNc2nc(-c3ccc(C(=O)N(C)C)cc3)nc3ccccc23)c(OC)c1,0,0,-,0,?
O=C(O)C1Nc2ccc(Br)cc2C2C=CCC12 (centres undefined),-,?,-,16µM,-
COc1ccc(N=C2S/C(=C\c3ccco3)C(=O)N2CC(C)C)cc1,0,0,0,0,0
COc1ccccc1OCCOc1ccc(/C=C2\C(=N)N3N=C(S(C)(=O)=O)SC3=NC2=O)cc1,-,21µM,-,0,-
COc1ccc(OC)c(Nc2cc(C(=O)NCc3ccccc3)c3ccccc3n2)c1,-,-,-,0,-
CC1(C)OC(=O)C(=CNc2ccccc2)C(=O)O1,0,0,0,0,0
CCc1ccc(S(=O)(=O)/N=C2\C=C(Nc3cccc(C(=O)O)c3)C(=O)c3ccccc32)cc1,-,0,-,25µM,-
COC(=O)CSc1nnc(-c2cccnc2)n1C,0,0,0,0,0
O=C(N/N=C/c1ccc(-c2ccccc2C(=O)O)o1)c1cccs1,0,0,25µM,0,0
Cc1ccc2[nH]c3c(c2c1)CN(C(=O)CN1CCN(c2cccc(C)c2C)CC1)CC3,0,0,0,0,22µM
O=C(CCN1C(=O)/C(=C\C=C\c2ccccc2)SC1=S)Nc1ccc(C(=O)O)cc1,-,13µM,-,?,-
Cc1nc(S/C(=C/c2ccc(-c3ccc(Cl)cc3)o2)C(=O)O)n[nH]1,0,0,-,0,0
O=C(c1coc(=O)c(Br)c1)N1CCCc2ccccc21,35µM,?,?,?,?
CCOC(=O)c1cc(-c2ccccc2)n(CC(=O)Nc2ccccc2OCC)c1C,-,-,-,0,-
O=C(COc1ccccc1)NCC(=O)N/N=C/c1ccc(O)cc1O,0,0,-,0,14µM
COc1ccc(C)cc1Nc1nc(N)c2cc(OC)c(OC)cc2n1,-,0,-,20µM,-
N#C/C(=C\c1ccc(O)c(O)c1)C(=O)NCCc1ccccc1,?,0,0,-,14µM

# Screening data deposited in PubChem by National Center for Advancing Translational Sciences (NCATS).
